The whole screen tested about 97,000 compounds, of which about 520 (0.54%) were called active. This is one part of a sample in which actives are shown more often than they occur. Unmarked numbers belong to inactive results.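 The calls were made as follows: active = inhibition of 50% or more in the single-concentration screen; inactive = inhibition below 50%.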

Chain of Serine/threonine-protein kinase PLK1 (Homo sapiens) (P53350 whole entry, looked up): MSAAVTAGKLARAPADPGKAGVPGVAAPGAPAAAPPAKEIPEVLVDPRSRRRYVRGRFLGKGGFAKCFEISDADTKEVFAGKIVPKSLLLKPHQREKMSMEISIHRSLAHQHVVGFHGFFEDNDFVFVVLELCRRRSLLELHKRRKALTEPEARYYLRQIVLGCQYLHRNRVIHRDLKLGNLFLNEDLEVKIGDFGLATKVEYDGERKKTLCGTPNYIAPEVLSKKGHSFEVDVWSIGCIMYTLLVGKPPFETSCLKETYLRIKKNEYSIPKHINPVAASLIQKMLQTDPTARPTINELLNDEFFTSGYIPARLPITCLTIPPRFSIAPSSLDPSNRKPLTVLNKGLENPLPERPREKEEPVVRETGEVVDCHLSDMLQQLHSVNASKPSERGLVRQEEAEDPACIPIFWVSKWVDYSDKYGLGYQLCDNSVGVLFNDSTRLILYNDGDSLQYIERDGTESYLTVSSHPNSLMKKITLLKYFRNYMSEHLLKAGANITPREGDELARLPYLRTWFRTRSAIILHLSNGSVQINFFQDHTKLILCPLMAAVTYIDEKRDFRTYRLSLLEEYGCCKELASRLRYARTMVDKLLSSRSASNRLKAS

The assay addresses Serine/threonine-protein kinase PLK1 (Homo sapiens) (UniProt P53350). The experiment in a line: Plk1 peptide phosphorylation blockers – biochemical, TR-FRET, primary screen (AID 619).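 Also: 0% = DMSO max control and 100% = H-89 dihydrochloride min control.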 The settings on record: recombinant PLK1 kinase, at 10 µM, hits give high values.
As usually defined, the inhibition is the relative decrease from the control value, in per cent. In the case of `CCOC(=O)c1c(NC(=S)Nc2ccccc2)sc2c1CCN(C)C2`, the inhibition is -13.1%.

`O=C(O)c1ccccc1NC(=S)NC(NC(=O)c1ccccc1[N+](=O)[O-])C(Cl)(Cl)Cl` (configuration not stated): the inhibition is -10.3%.

Turning to `CN1/C(=C\C=C2\N=C(c3ccc(F)cc3)OC2=O)C(C)(C)c2ccccc21`, the inhibition was -25.2%. `Cc1cccc(N(CC(=O)N2CCOCC2)S(C)(=O)=O)c1`: the inhibition was -16.7%. On to `CCOC(=O)C1=C(NC(=S)NC(=O)c2ccccc2)c2ccccc2CC1(C)C`, for which the inhibition was 5.6%. Consider `COc1ccc(CC(=O)Nc2sc(Cc3ccccc3)c(C)c2C(N)=O)cc1`, for which the inhibition was -12%. `Cc1ccccc1CSCCNC(=O)c1ccc(N(C)S(=O)(=O)c2ccccc2)cc1`: the inhibition was 57.1% (active).

`COc1ccc(NC(=O)Cn2nnc(C(=O)NCCc3ccc(OC)c(OC)c3)c2N)cc1`: the inhibition is -3.12%. As to `CC(=O)Nc1cccc(NC(=O)c2c(-c3ccccc3)noc2C)c1`, the inhibition is -5.51%.

`CCN(CC)CCNc1ccc(Cl)cc1[N+](=O)[O-]`: the inhibition is -12.3%.

As for `O=C(CO/N=C/c1ccccc1O)NNC(=O)c1ccccc1Cl`, the inhibition was -11.5%. Turning to `Cc1ccccc1OCc1nnc(SCC(=O)N2c3ccccc3Sc3ccc(Cl)cc32)o1`, the inhibition was 3.98%. For the compound `CN1CCN(c2ccc([N+](=O)[O-])c(Sc3nc4ccccc4[nH]3)c2)CC1`, the inhibition was -5.67%.

As to `O=C(Nc1ccc(F)c(Cl)c1)C1CCN(S(=O)(=O)c2cccnc2)CC1`, the inhibition was -7.65%.

For `CC(c1ccccc1)n1c(NCCCn2ccnc2)nc2c1c(=O)[nH]c(=O)n2C` (configuration not stated), the inhibition was -13.2%. On to `CC(Oc1ccc(F)cc1F)C(=O)/C=C/N(C)C` (configuration not stated), for which the inhibition is 0.09%. Next, `COCC(=O)Nc1ccc(Br)cc1`: 2.4%; `CCn1c(C)nc2c1C(=O)c1ccccc1C2=O`: -6.21%.

Regarding `CCc1ccc2c(c1)cc(CN(C(=S)Nc1ccccc1Cl)C1CC1)c1nnnn12`, the inhibition was -115%.

Take `Fc1ccccc1COc1ccccc1CNCc1ccncc1`: the inhibition was -5.47%. On to `C[N+]1(CCNC(=O)/C=N/O)CCCCC1`, for which the inhibition is 95.9% (active). In the case of `Cc1ccc(CS(=O)(=O)CCC(=O)NC2CC2)cc1`, the inhibition is -7.25%. As to `Cc1ccc(-n2c(CNc3ccc(F)cc3)nnc2SCC(=O)N2CCOCC2)cc1`, the inhibition was -8.34%.

As for `COc1ccc(CCN2C(=O)C3CC=C(C)CC3C2=O)cc1OC` (configuration not stated), the inhibition is -10.2%. For the compound `CCCC(=O)C1CCN(Cc2ccccc2)CC1`, the inhibition is -5.07%. As for `Cc1[nH]n(-c2ccc([N+](=O)[O-])cc2)c(=O)c1C=NCCN1CCN(C(=O)c2ccccc2F)CC1`, the inhibition is -16.1%. For `Cc1cc(OCCOc2cccc3cccnc23)c(C)cc1Cl`, the inhibition was -13.9%.

`CCNC(=S)N1CCN(C(=O)c2ccco2)CC1`: the inhibition is -10.9%. Regarding `COc1cc(OC)c(-n2c(C)cc(C=O)c2C)cc1Cl`, the inhibition is -6.8%. As to `CCOC(=O)N1CCN(C(c2cccnc2)c2ccc3cccnc3c2O)CC1` (configuration not stated), the inhibition is 5.49%. Regarding `CCCCNC(=O)CCn1c(=S)[nH]c2cc3c(cc2c1=O)OCO3`, the inhibition was -10.8%. Turning to `CCn1c(SCCC(C)C)nnc1-c1c[nH]c2ccccc12`, the inhibition was 57.8% (active). In the case of `O=C(Nc1cccc(F)c1)c1ccc(S(=O)(=O)N2CCCC2)cc1`, the inhibition is 72.1% (active). Turning to `CC1CSc2nnc(CCc3ccccc3)n21` (configuration not stated), the inhibition is 85.2% (active). Take `Cc1ccc(C2=CSC3=NS(=O)(=O)CCN23)cc1C`: the inhibition is -12.2%. The result for `COCCCNC(=O)C1CC(=O)N(CCc2ccccc2)C1` (configuration not stated) reads -12.8%; that for `CCOc1ccc(S(=O)(=O)N2CCCCCC2)c2ccccc12`, -17.7%; that for `CCN1C(=O)/C(=C2/Sc3ccc(OC)cc3N2C)SC1=Nc1ccc(C)cc1`, -9.58%.

Turning to `O=C(Nc1ccc(S(=O)(=O)N2CCc3ccccc3C2)cc1)c1ccccc1`, the inhibition is -9.1%. As for `CC(=O)N/C(=C/c1ccc(Cl)cc1)C(=O)NCCc1c[nH]c2ccccc12`, the inhibition is -8.99%.

In the case of `C=CCn1c(SCC(=O)c2c(N)n(C)c(=O)n(C)c2=O)nc2sc(CC)cc2c1=O`, the inhibition is -9.06%. Regarding `CCCCNc1nc2c(c(=O)[nH]c(=O)n2C)n1CCOc1ccccc1`, the inhibition is -13.6%. For `Nc1ccc(-n2nncc2-c2ccco2)cc1`, the inhibition was -4.39%. Next, `Cc1ccc(-n2c(=O)cc(N3CCN(Cc4ccccc4)CC3)[nH]c2=O)cc1`: -1.26%.

For `CC1=CC(=O)C=CC1(C)C(Cl)(Cl)Cl` (configuration not stated), the inhibition was -6.25%. Consider `N#CCCN(CCC#N)c1nnc(-c2ccccc2)s1`, for which the inhibition is -13.8%.

Regarding `COc1ccc(Oc2coc3cc(OC(=O)c4cncc(Br)c4)ccc3c2=O)cc1`, the inhibition was -8.95%. The result for `CCOc1ccc(CN(Cc2ccco2)S(=O)(=O)c2ccc(-n3cnnn3)c(OC)c2)cc1` reads -4.62%; that for `Cc1ccoc1C(=O)Nc1cccc(Oc2ccccc2)c1`, 1.94%; that for `CN(C)/C=C(\C#N)C(=O)c1cccnc1Oc1ccc(F)cc1F`, -4.48%. Next, `CCN1CCN(C(=O)C2(NC(=O)Nc3cccc(F)c3)CCCCC2)CC1`: -9.1%; `Cc1nc2nc(C)c(CCC(=O)N3CCN(c4ccccc4)CC3)c(C)n2n1`: 4.83%. `CN(CCC#N)c1ncnc2scc(-c3ccccc3)c12`: the inhibition was 54.3% (active).

Regarding `Cc1cccc(C(=O)Nc2ccccc2-c2nnn(CC(=O)Nc3ccc4c(c3)OCCO4)n2)c1`, the inhibition is -19.8%. `CC/C(=N/Nc1ccccc1)c1cnnc(SC)n1`: the inhibition is -14.3%. As for `c1ccc(CCC2=NCCn3cccc32)cc1`, the inhibition is -1.03%.

As to `O=C(c1cccc(F)c1)N1CCC(O)(c2cccnc2)CC1`, the inhibition was -11.3%. The result for `COc1ccc(CN(Cc2ccco2)S(=O)(=O)c2ccc(S(=O)(=O)N3CCCC3)cc2)cc1` reads -1.36%. Next, `Cn1nc(C(F)(F)F)c(C(=O)Nc2cccc(C(F)(F)F)c2)c1SCc1ccc(Cl)cc1`: -9.84%. The result for `COC(=O)/C=C/C(=O)NCc1ccco1` reads -9.17%; that for `CCOc1[nH]n(-c2ccc(Cl)cc2)c(=O)c1C=Nc1ccc(O)cc1`, -12.9%; that for `Cc1c(Cl)c([N+](=O)[O-])nn1Cc1ccc(C(=O)N/N=C\c2cc(Cl)ccc2O)o1`, -11.3%.

As to `CCN(CC)Cc1cc(C(C)=O)ccc1O`, the inhibition was -5.02%.

Turning to `COc1ccc(C2CC(c3ccc(C)cc3)Nc3nc(N)nn32)cc1` (configuration not stated), the inhibition was -3.47%. In the case of `Cc1ccccc1CSCCNC(=O)c1ccc(Cl)c(S(=O)(=O)N2CCOCC2)c1`, the inhibition was -1.84%. Turning to `Cc1onc(-c2ccccc2)c1C(=O)Nc1ccccc1C#N`, the inhibition is 66.8% (active). As for `CCOC(=O)Nc1ccc2c(c1)N(C(=O)CCN1CCN(CCO)CC1)c1ccccc1CC2`, the inhibition is -25.9%.

These data come from PubChem BioAssay AID619 (University of Pittsburgh Molecular Library Screening Center, 2007).
